# Screening data deposited in PubChem BioAssay by National Center for Advancing Translational Sciences (NCATS).
# TrxR1 substrate: is turned over as a substrate by rat TrxR1; O89049; purified TrxR1 substrate turnover, NADPH consumption readout; Potency, µM (top dose mostly 114 µM), for the others: at the highest dose activity change, negative = substrate turnover; actives 0.01% (n = 390,000); AID 588456; further: nearly all actives have a fitted effect of over 50% in size
# Target sequence (O89049 whole entry, looked up): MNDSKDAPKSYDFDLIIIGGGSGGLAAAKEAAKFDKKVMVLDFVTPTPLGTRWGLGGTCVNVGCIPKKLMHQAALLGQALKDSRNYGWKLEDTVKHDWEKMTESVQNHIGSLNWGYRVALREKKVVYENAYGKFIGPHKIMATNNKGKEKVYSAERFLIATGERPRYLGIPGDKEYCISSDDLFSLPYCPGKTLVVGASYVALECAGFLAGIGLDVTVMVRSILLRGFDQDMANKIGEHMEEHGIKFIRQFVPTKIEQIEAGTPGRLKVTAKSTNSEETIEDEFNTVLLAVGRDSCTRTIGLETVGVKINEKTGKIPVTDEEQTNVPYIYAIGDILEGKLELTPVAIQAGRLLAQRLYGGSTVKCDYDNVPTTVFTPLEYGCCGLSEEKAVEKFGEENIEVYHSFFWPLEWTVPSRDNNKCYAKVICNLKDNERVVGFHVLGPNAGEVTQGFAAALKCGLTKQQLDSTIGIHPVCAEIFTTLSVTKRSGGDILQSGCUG
#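 Rat TrxR1, dispensed at 90 nM, was prereduced with 400 uM NADPH (final) for 5 min at ~22 deg C, then incubated with compound 15 min before 400 uM selenite. A first-read NADPH fluorescence drop versus no-compound background flagged substrates.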
# PLK1 PBD inh: PLK1 (human) polo-box domain binding inhibition; P53350; Plk1 PBD binding of FITC phosphopeptide, fluorescence polarization; Potency, µM, without a hit: max response, negative = inhibition, usual class: inhibitors; actives 2.8% (n = 360,000); further: series mostly up to about 57 µM; nearly all actives have a fitted effect of over 65% in size
# mIDH1 inhibitor: blocks human mutant IDH1 R132H enzyme; actives 0.093% (n = 390,000); Potency, µM (doses to about 76.6 µM), inactives show at the top dose activity change, negative = inhibition, hits mostly inhibitors; O75874; AID 602179; IDH1-R132H enzyme, NADPH consumption, diaphorase/resazurin fluorescence; further: nearly all actives have a fitted effect of over 65% in size
#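 IDH1-R132H (0.5 ug/mL dispensed) in pH 7.5 Tris buffer was preincubated 30 min with compound, then given a substrate mix of 0.016 mM NADPH and 2 mM alpha-KG for 80 min at room temperature; remaining NADPH was read by diaphorase/resazurin fluorescence.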
# TrxR1 inh: blocks rat thioredoxin reductase 1; O89049; recombinant rTrxR1, NADPH fluorescence consumption, selenite substrate; Potency, µM (doses to about 114 µM), without a hit: at the highest dose activity change, negative = inhibition, hits mostly inhibitors; actives 1% (n = 390,000); further: nearly all actives have a fitted effect of over 65% in size
#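 Rat TrxR1 (90 nM in the dispensed reagent) was pre-reduced with 400 uM NADPH for 5 min at room temperature, then incubated with compound for 15 min. After 400 uM selenite was added, NADPH fluorescence (Ex 340/Em 450 nm) was followed for 8 min.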
# Sfp PPTase inh: inhibitors of Bacillus subtilis Sfp phosphopantetheinyl transferase; Biochemical Sfp PPTase activity, qHTS; Potency, µM, for inactives: largest response in the series, negative = inhibition, most hits filed as inhibitors; actives 3.5% (n = 310,000);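 further: the enzyme is Sfp with the accession as filed and its product quenches rhodamine fluorescence; 0% = enzyme reaction without inhibitor and -100% = no enzyme wells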
#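 Reaction rates are the 30-min fluorescence difference (ex 525, em 598 nm) in wells containing 15 nM Sfp, 5 uM rhodamine-CoA and 12.5 uM BHQ-2-YbbR at pH 7.6 with 10 mM MgCl2.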
# VDR inh: vitamin D3 receptor (human) inhibition; VDR-SRC2-3 peptide fluorescence polarization, 2 h; Potency, µM, for inactives: max response, negative = inhibition, hits mostly inhibitors; actives 0.93% (n = 400,000)
#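 Signal is fluorescence polarization, reporting how far test compounds block the interaction of VDR with the SRC2-3 coregulator peptide after a 2 h room-temperature incubation.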
# * marks the source's active call; other numbers are inactive results; ? = inconclusive; / = no result given; [ ] = dose if it differs, or a comment. Compounds with a hit are over-represented: about 5.2% of the library has one in this group of screens. The call rests on the fitted dose curve; in most records, active means well fitted curve in the direction sought with a large enough effect; inconclusive means small, poorly fitted or top-dose-only effect, or another doubt; inactive means no such curve, though single readings can be large; an effect the other way counts as inactive or inconclusive. Unless noted, on the % scale 0 is the no-effect control and ±100 the full control effect; potency means the concentration at half of the fitted maximal effect.
SMILES,TrxR1 substrate,PLK1 PBD inh,mIDH1 inhibitor,TrxR1 inh,Sfp PPTase inh,VDR inh
COc1ccc(-c2nn(-c3ccccc3)cc2/C=N/O)cc1OC,43%,-8%,-1%,14%,13%,-11%
COc1ccc(N2CCN(C(=O)CN3C(=O)NC4(CCCCCC4)C3=O)CC2)cc1,7%,-10%,5%,15%,/,7%
CN(Cc1ccco1)c1ncncc1-c1ccccc1Cl,/,/,/,/,79µM*,28µM*
O=C(CSc1ncn[nH]1)CSc1ncn[nH]1,11%[57.1 µM],-26%,-7%,-21%[57.1 µM],50µM*,-15%
CCN(CC)CCOc1cccc(C(C)C)c1,3%,-4%,2%,-2%,-6%,6%
CCCOc1cccc(C2c3c(oc4ccccc4c3=O)C(=O)N2c2nncs2)c1 (stereo not drawn),-8%,/,-19%,2%,/,-21%
O=[N+]([O-])c1ccc(C=NNC(=S)NN=Cc2ccc([N+](=O)[O-])cc2)cc1,-6%[57.1 µM],-25%,4%,5%[2.29 µM],/,-15%
COc1cc(NC(=S)NCCc2ccc(S(N)(=O)=O)cc2)c(OC)cc1Cl,3%,?,13%,-19%,16µM*,-22%
Nc1[nH]nc2ncc3cc4ccccc4nc3c12,-9%[57.1 µM],-4%,15%,26%[57.1 µM],35µM*,-1%
CCn1c(CSc2nc3ccccc3s2)nnc1SCC(=O)c1ccc(Cl)cc1,1%[57.1 µM],3µM*,-2%,0%[57.1 µM],-3%,?
O=C(C#Cc1ccccc1)c1ccco1,-1%,3.4µM*,11%,0.25µM*,?,22µM*
O=C1N=C(N2CCCCC2)SC1=C1CCCCC1,-9%,-10%,4%,-11%,-3%,11%
S=C(c1ccc(-c2ccc(Br)cc2)o1)N1CCCCC1,6%[57.1 µM],-13%,4%,11%[57.1 µM],13%,-13%
O=C(O)c1ccc(NC(=S)Nc2ccccc2)cc1,-5%,?,0%,-13%,50µM*,-19%
COc1cccc(-n2nc(C#N)c(Cl)cc2=O)c1,5%[57.1 µM],?,4%,4µM*,2%,32µM*
COc1cc(C(C[N+](=O)[O-])c2c(C)cc3ccccn23)ccc1O (stereo not drawn),4%[57.1 µM],-5%,-14%,-52%,?,-19%
CCOC(=O)C1=C(C)N=c2sc(=Cc3cc(Cl)c(OCC(=O)O)c(Cl)c3)c(=O)n2C1c1cccc(OC)c1 (stereo not drawn),/,27µM*,/,/,/,/
CCCOc1ccccc1NC(=O)/C=C/C(N)=O,8%,-15%,1%,13µM*,-25%,4%
CCCCNC(=O)c1cccc(-n2c(C)nc3cccnc32)c1,8%,/,0%,20%,/,7%
CC(=O)Nc1cc(O)c2nonc2c1O,3.2µM*,/,/,5.6µM*,/,4.5µM*
Cc1ccc(-c2cnc3c(c2)C(=O)N([C@H](C)CO)C[C@@H](C)[C@@H](CN(C)C(=O)Cc2ccccc2)O3)cc1,/,-29%,-3%,/,/,/
Cc1cc(=O)n2nc(-c3ccccc3)sc2n1,2%,-14%,3%,-2%,-11%,9%
COc1ccc(C)cc1NC(=O)CN1CCN(c2ccccn2)CC1,3%,27µM*,-2%,13%,11%,?
COc1ccc(NC(=O)CSc2nnc(-c3ccco3)c(-c3ccco3)n2)cc1OC,14%[0.457 µM],?,6%,?,35µM*,3%
COC(=O)c1ccc(CSc2ccc3nnc(-c4ccc(F)cc4)n3n2)o1,0%,-15%,5%,-6%,-10%,-10%
O=C(O)/C=C/C(=O)Nc1ccc(Oc2ccccc2)cc1,4%[57.1 µM],2%,4%,10%[57.1 µM],15%,-11%
Cc1ccc(/C(O)=C2/C(=O)C(=O)N(CCN3CCOCC3)C2c2ccccn2)cc1 (stereo not drawn),-2%,-9%,7%,?,56µM*,-16%
